# Data reported in PubChem BioAssay (NCI).
# About 79,000 compounds went through this panel and 15% of them were active in at least one assay; those are over-represented in the sample as a whole. A number with no mark means an inactive call. Active and inactive are the calls of the source. No stated cut-off is given here; in the data, active means growth inhibition above about 70%; inactive means the rest.
# Legend:
# [1] = NCI Yeast Anticancer Drug Screen. Data for the rad50 strain (AID 155);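 further: 0% = growth of vehicle-only cultures of the same strain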; details: S. cerevisiae rad50 strain growth inhibition; at 50.0 µM; active compounds read high
# Summary of the method: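 Readout: growth inhibition relative to vehicle-treated cultures. Compound exposure was carried out in a genetically defined yeast strain deficient in DNA damage repair.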
# [2] = NCI Yeast Anticancer Drug Screen. Data for the mec2-1 strain (AID 157); details: S. cerevisiae mec2-1 strain, at 50.0 µM, active compounds read high
# Summary of the method: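 Growth inhibition is read against vehicle-treated controls after compound exposure of the mec2-1 yeast strain, which is defective in DNA damage repair or cell cycle control.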
# [3] = NCI Yeast Anticancer Drug Screen. Data for the sgs1 mgt1 strain (AID 161);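 further: 0% = growth of cultures given vehicle only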; details: S. cerevisiae sgs1 mgt1 strain, at 50.0 µM, active compounds read high
# Summary of the method: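 Growth of a repair-deficient yeast mutant was monitored after compound treatment and expressed as inhibition relative to vehicle-treated cultures.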
# [4] = NCI Yeast Anticancer Drug Screen. Data for the cln2 rad14 strain (AID 165);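 further: 0% = growth equal to vehicle treated cultures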; details: S. cerevisiae cln2 rad14 strain, at 50.0 µM, active compounds read high
# Summary of the method: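 Growth inhibition, relative to vehicle-treated controls, is the read-out. The test organism is a yeast strain with defined genetic alterations, cln2 rad14.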
# [5] = NCI Yeast Anticancer Drug Screen. Data for the bub3 strain (AID 167); details: S. cerevisiae bub3 mutant strain, at 50.0 µM, active compounds read high
# Summary of the method: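 Readout: yeast growth inhibition, expressed relative to vehicle-only wells. The test organism is a mutant strain from a panel with lesions in DNA repair or checkpoint genes.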
# [6] = NCI Yeast Anticancer Drug Screen. Data for the mlh1 rad18 strain (AID 175); details: S. cerevisiae mlh1 rad18 strain growth inhibition; at 50.0 µM; active compounds read high
# Summary of the method: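 Cells of a genetically altered yeast strain, deficient in DNA damage repair, were treated with compound. Their growth was then compared with that of vehicle-treated cultures to give inhibition.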
Compound,growth inhibition [1],growth inhibition [2],growth inhibition [3],growth inhibition [4],growth inhibition [5],growth inhibition [6]
N=C(N)N.[O]=[Cr](=[O])([OH])[OH],29.4%,-39.9%,37.5%,10.6%,26.8%,30.6%
Cc1ccc(N2CCNCC2C)cc1 (centres undefined),6.15%,-13.2%,-4.6%,8.95%,-9.25%,11.2%
NNC(N)=NCCCC(N)C(=O)O (centres undefined),-22%,-42%,-34.3%,5.2%,-45.6%,-16.6%
CCOP(=O)(OCC)/C(C#N)=C/c1ccc(C)o1,-34.2%,-13.3%,-49.6%,-7%,-19.8%,-41.6%
CCC(=O)[O-].CCC(=O)[O-].N.N.N.N.[Co+3].[O-][Cl+3]([O-])([O-])[O-],-9.55%,-1.6%,-9.1%,17.9%,2.05%,-12.2%
O=C(O)CCCO,-13.8%,-20.3%,-23.9%,3.3%,1.45%,-10.4%
Nc1ccc2c(c1)[O][Sn]([c]1ccccc1)([c]1ccccc1)[O]C2=O,85.5% (active),89.5% (active),89.1% (active),89.2% (active),88.1% (active),89.3% (active)
COC(=O)C[N+]1(C)C2CCC1CC(O)C2 (centres undefined),1.5%,2.75%,0.55%,-23.3%,-17.1%,9.95%
Cc1csc2sc3ccccc3[n+]12,5.75%,-6.85%,-0.5%,-5.8%,-11.9%,-34.1%
C[C@@H]1C[C@@H](O)[C@]2(O)O[C@@H]3C[C@@]4(C=O)[C@@H](CC[C@@H]5[C@@H]4CC[C@]4(C)[C@@H](C6=CC(=O)OC6)CC[C@]54O)C[C@H]3O[C@@H]2O1,-7.25%,-16.6%,27.4%,-4.55%,-15.2%,-96.5%
c1ccc2c3c(ccc2c1)NC1CCCN1C3 (centres undefined),21.8%,6.65%,-0.85%,-38.8%,-8.6%,12.2%
NS(=O)(=O)c1cccc([As](=O)(O)O)c1,-11.1%,10.4%,-12.9%,-3.55%,-13.9%,-3.6%
CC(=O)C(C)(C)C,0%,-1.45%,5.15%,3%,3.5%,24.1%
CCCCOP(O)(=S)OCCCC.[Tb],-19%,14.6%,-14.6%,29.1%,-14.8%,17.9%
COc1cc(C=C2C(=O)NC(=S)NC2=O)cc(OC)c1OC,5.05%,-15.9%,3.35%,18.6%,-1.35%,-0.95%
CN(C)C(=O)c1nnsc1NN=O,32%,33.7%,-35.1%,8.35%,-14.4%,9.35%
CCCCCCN(CCCCCC)C1C=CCCC1 (centres undefined),-5.4%,-11.2%,0.25%,-32.6%,-2.2%,-4.15%
COc1cc(C)c(C(CC(=O)O)CC(=O)N(CCCl)CCCl)cc1C(C)C (centres undefined),60.4%,4.3%,20.1%,28.2%,4.5%,57.6%
C1CCN2CC3CONC3C2C1 (centres undefined),-11.3%,-7.5%,2.05%,13.7%,-6.2%,-3.05%
NC(=O)c1cc([N+](=O)[O-])cc([N+](=O)[O-])c1N(CCCl)CCCl,-3%,-10.9%,-15.4%,-3.8%,-8.95%,-14.6%

Compound,growth inhibition [1],growth inhibition [2],growth inhibition [3],growth inhibition [4],growth inhibition [5],growth inhibition [6]
PCc1ccccc1.[Cl][Hg][Cl],-34.7%,12.7%,14.2%,-59.4%,-6%,12.6%
CCCCC(=O)[O-].N.N.N.N.N.[Co+3].[O-][Cl+3]([O-])([O-])[O-],-19.9%,19.4%,-18.4%,21.4%,-0.3%,-16%
C1C[OH+]CC[OH+]CC[OH+]CC[OH+]CC[OH+]1.[Cl-].[V],-13.2%,-6.25%,-1.95%,-10.8%,-12%,-1%
O=[N+]([O-])c1ccc2sc3ccccc3c2c1,63.1%,12.2%,26.3%,44%,-3.35%,58.8%
C1CC[N-]CC1.CC(=N\O)/C(C)=N/O.CC(=N\O)/C(C)=N/O.CCOC(=O)CC[C-]=O.[Co+2],-15.1%,8.95%,-10.1%,-39.3%,18%,9.55%
CC1(Cl)C(=O)NC(=O)NC1O (centres undefined),4.45%,2.5%,12.2%,20.4%,0.1%,19.1%
CC(=O)NCN(C)[N+](=O)[O-],-9.6%,-4.95%,8.85%,-11%,-19.8%,-6.5%
CCCC1(C(C)C)C(=O)NC(=S)NC1=O,10.7%,-7.2%,-1.9%,6.55%,-10.6%,-24.1%
NC(=O)OC(CCl)CCl,35.2%,-10.1%,-9%,-13.3%,-10%,-4.3%
CCCOC(=O)CCl,15.4%,15.2%,30.1%,5.25%,5.15%,20.3%
O=C(NC(CCS(=O)(=O)NCc1ccc(S(=O)(=O)F)cc1)C(=O)OCc1ccccc1)OCc1ccccc1 (centres undefined),26.8%,5.7%,16.6%,15.4%,0.2%,29.9%
CC1CCCCN1CCCN=C(N)N[N+](=O)[O-] (centres undefined),9.2%,-3.35%,19.2%,18.1%,18.1%,-0.8%
CN1CCN(C)C1=Nc1ccccc1/C=C/C=C1C(=O)N(C)C(=O)N(C)C1=O,2.7%,8.5%,12.8%,12.2%,-1.2%,14.8%
CC(C)C(C)(O)C#N (centres undefined),2.2%,-2.1%,2.6%,-23.4%,2.9%,17.9%
CC(Br)C(N)=O (centres undefined),-14.4%,-17.8%,-14.1%,-20.4%,-4.9%,-13.8%
COC(=O)C1c2cc(OC)c(OC)cc2C(=O)N2CCc3cc4c(cc3C12)OCO4 (centres undefined),15.8%,-14.8%,0.65%,12.1%,-3.3%,9.2%
[N-]=[N+]=NC12CC3CC(CC(C3)C1)C2,-9.7%,-6%,-7.45%,-9.35%,-25.6%,-20.2%
ClCCN(CCCl)c1ccc(/C=N/c2nc(-c3ccccc3)cs2)cc1,45.6%,27.9%,65.4%,47.4%,-1.75%,60.9%
COP(=O)(OC)O/C(=C(/OP(=O)(OC)OC)c1ccccc1)c1ccccc1,35.5%,14.3%,0.1%,24.1%,-1.35%,25.1%
